High-throughput results: PubChem BioAssay, National Center for Advancing Translational Sciences (NCATS)
SARS PLpro yeast – SARS-CoV PLP inhibition in yeast. Potency, µM (titrated, usually from 32.9 µM), for the others: at the top dose activity, positive = growth rescue, actives largely listed as activators. 330,000 tested, 0.19% active. S. cerevisiae expressing SARS-CoV PLpro, growth rescue; calls by dose curve; note: 0% is about no effect; nearly all actives have a fitted effect of over 55% in size
Pf growth 96h – P. falciparum growth inhibition at 96 hours; P. falciparum luciferase reporter growth, 96 h; 320,000 tested, 6.9% active; Potency, µM (top dose mostly 28.7 µM), for the others: at the highest dose activity change, negative = inhibition, actives largely listed as inhibitors; note: % is set by controls: 0 for no effect and ±100 for the full control effect
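Erythrocytes infected with luciferase-expressing P. falciparum were dispensed at 2% hematocrit and 0.05% parasitemia (final), then incubated with compounds 96 hours at 37 C in 5% CO2. Luminescence after detection reagent addition reported growth.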
Pf growth 48h – P. falciparum growth inhibition at 48 hours (one generation) | P. falciparum luciferase growth in erythrocytes, 48 h | Potency, µM (series often up to 28.7 µM), without a hit: top-dose activity change, negative = inhibition, usual class: inhibitors | 310,000 tested, 5.9% active; note: % is set by controls: 0 for no effect and ±100 for the full control effect
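Here the parasites carry a stable luciferase gene and grow inside erythrocytes in Albumax-based RPMI medium with compound for one erythrocytic cycle. Activity is scored as loss of luminescent signal.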
Sm TGR inh – blocks Schistosoma mansoni thioredoxin glutathione reductase | Q962Y6 | purified TGR, DTNB reduction, TNB absorbance 405 nm | Potency, µM (series often up to 114 µM), for inactives: top-dose activity change, negative = inhibition, usual class: inhibitors | 360,000 tested, 3% active; note: % is set by controls: 0 for no effect and ±100 for the full control effect; nearly all actives have a fitted effect of over 60% in size
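Kinetic colorimetric format: TGR-catalysed, NADPH-driven DTNB reduction monitored via TNB absorbance. Enzyme dispensed at 20 nM; compound exposure 15 min at room temperature before reaction start.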
* marks the source's active call; other numbers are inactive results; [ ] = dose if it differs, or a comment. An excerpt weighted towards active compounds, which were near 12% of everything screened. Unless noted, calls come from the whole dose curve; as a rule, active = well fitted curve in the direction sought with a large enough effect; inconclusive = small, poorly fitted or top-dose-only effect, or another doubt; inactive = no such curve, though single readings can be large; an effect the other way counts as inactive or inconclusive. Potency is the fitted concentration of half-maximal effect.

Screening S=C(Nc1ccc2nsnc2c1)N1CCCC1 returned SARS PLpro yeast -2%, Pf growth 96h 9%, Pf growth 48h inconclusive and Sm TGR inh 40µM*.
Screening CC(C)(C)Nc1nc(Cl)nc(NC(C)(C)C)n1 returned SARS PLpro yeast 19%, Pf growth 96h 15µM*, Pf growth 48h 0% and Sm TGR inh -2%.
O=C(/C=C/c1ccco1)NC(=S)Nc1ccccn1 was read as SARS PLpro yeast -6%, Pf growth 48h 88% and Sm TGR inh 8.9µM*.
For Cc1ccc(Cn2c(N)nc3ccccc32)cc1 the results were SARS PLpro yeast -5%, Pf growth 96h -4%, Pf growth 48h -7% and Sm TGR inh -7%.
For Cc1ccc(S(=O)(=O)NCc2ccccc2)cc1C(=O)NC(C)c1ccc(S(N)(=O)=O)cc1 (stereo unspecified) the results were SARS PLpro yeast -6%, Pf growth 96h -16%, Pf growth 48h inconclusive and Sm TGR inh 0%.
For CCOC(=O)C1CCCN(C2CC(=O)N(c3ccc(N4C(=O)CC(N5CCCC(C(=O)OCC)C5)C4=O)cc3)C2=O)C1 (stereo unspecified) the results were SARS PLpro yeast 1%, Pf growth 96h -30%[5.75 µM], Pf growth 48h 38% and Sm TGR inh 20µM*.
For S=C(Nc1ccccc1)Nc1nccs1 the results were SARS PLpro yeast -2%, Pf growth 96h 7.4µM*, Pf growth 48h inconclusive and Sm TGR inh 11µM*.
Screening C=CCNC(=S)Nc1nc2c(cc1C(=O)OCC)COC(C)(C)C2 returned SARS PLpro yeast 0%, Pf growth 96h -9%, Pf growth 48h 8% and Sm TGR inh -4%.
O=S(=O)(c1cccc(-c2n[nH]c(=S)n2-c2ccc(OC(F)(F)F)cc2)c1)N1CCOCC1 was read as SARS PLpro yeast -5%.
`Cn1c(N2C(=O)CC(Cc3ccccc3)C2=O)nc2ccccc21` (stereo unspecified) gave SARS PLpro yeast 4%, Pf growth 96h 1.7µM*, Pf growth 48h 11% and Sm TGR inh 1%.
Screening COCCn1nnnc1SCC(=O)Nc1ccc2c(c1)OCO2 returned SARS PLpro yeast 1%, Pf growth 96h 3% and Pf growth 48h 8%.
`COc1ccc(NC(C)=O)cc1NC(=O)C1CCCN1C(=O)c1cccs1` (stereo unspecified) gave SARS PLpro yeast -3%, Pf growth 96h -3%, Pf growth 48h -28% and Sm TGR inh -2%.
`O=C(CSc1nnc(CNC(=O)c2cccs2)o1)Nc1ccc(Cl)cc1` gave SARS PLpro yeast inconclusive, Pf growth 96h 10µM*, Pf growth 48h 2% and Sm TGR inh inconclusive.
Screening CCCCCC[N+](C)(C)CC/C=C1/c2ccccc2Sc2ccc(Cl)cc21 returned SARS PLpro yeast -1%, Pf growth 96h 2.1µM*, Pf growth 48h inconclusive and Sm TGR inh -10%.
For CC[C@@]1(O)C[C@H](O[C@H]2C[C@@H](N(C)C)[C@@H](O[C@H]3C[C@@H](O)[C@@H](O[C@H]4CCC(=O)[C@@H](C)O4)[C@@H](C)O3)[C@@H](C)O2)c2c(cc3c(c2O)C(=O)c2c(O)cccc2C3=O)[C@H]1C(=O)OC the results were Pf growth 96h 0.06µM* and Pf growth 48h 0.085µM*.
Screening Cc1ccc(OCc2nnc(SCc3cc(=O)[nH]c4ccccc34)n2-c2ccccc2)cc1 returned SARS PLpro yeast 7%, Pf growth 96h 5.9µM*, Pf growth 48h inconclusive and Sm TGR inh -3%.
Screening COC(=O)[C@@]12CCCN1[C@H](c1ccc(-c3ccc(OC)cc3)cc1)[C@@H]1C(=O)N(C)C(=O)[C@@H]12 returned SARS PLpro yeast -15%, Pf growth 96h 9.3µM*, Pf growth 48h 5.9µM* and Sm TGR inh -29%.
For COc1cc2c(cc1OC)C(c1ccc(Br)cc1)N(C(=O)c1ccccc1C(=O)O)CC2 (stereo unspecified) the results were SARS PLpro yeast -8%, Pf growth 96h inconclusive, Pf growth 48h -19% and Sm TGR inh -26%.
For Cc1ccc(C)c(N(Cc2cc3ccc(C)cc3[nH]c2=O)C(=O)c2ccco2)c1 the results were SARS PLpro yeast 0%, Pf growth 96h 7.4µM*, Pf growth 48h inconclusive and Sm TGR inh inconclusive.
Screening NN/C(=C\[N+](=O)[O-])Nc1ccccc1 returned SARS PLpro yeast 0%, Pf growth 96h 75%, Pf growth 48h inconclusive and Sm TGR inh 22µM*.
For CCOc1cc(-c2sc(Nc3ccc(CC)cc3)n[n+]2-c2ccccc2)ccc1OC the results were SARS PLpro yeast 0%, Pf growth 96h inconclusive, Pf growth 48h 10µM* and Sm TGR inh -2%.
`CCOC(=O)CNC(c1ccccc1)c1cc(Br)ccc1NC(=O)CCN1CCOCC1` (stereo unspecified) gave SARS PLpro yeast -96%, Pf growth 96h inconclusive, Pf growth 48h inconclusive and Sm TGR inh 6.3µM*.
Screening CC(C)(C)c1ccc(/C=C/C(=O)N2CCN(c3ncccn3)CC2)cc1 returned SARS PLpro yeast -1%, Pf growth 96h -15%, Pf growth 48h -6% and Sm TGR inh -2%.
CCOC(=O)NCc1ccccc1 was read as SARS PLpro yeast -2%, Pf growth 96h 44%, Pf growth 48h 17% and Sm TGR inh -18%.
`CCc1nn(CC(=O)NC2CC2)c(=O)c2cc3ccccc3n12` gave Sm TGR inh 3%.
`O=C(C[C@@H]1C/C=C\C[C@H](Cc2ccc(F)cc2)C(=O)OC[C@@H](c2ccccc2)NC1=O)NCCO` gave SARS PLpro yeast -2%.
CC(C)(C)C(=O)N1CCn2c1nc1ccccc12 was read as SARS PLpro yeast 0%, Pf growth 96h 2.6µM* and Pf growth 48h 7%.
COc1cc(NC(=O)c2cc(S(=O)(=O)N3CCCCC3)c[nH]2)cc(OC)c1 was read as SARS PLpro yeast 1%, Pf growth 96h inconclusive, Pf growth 48h inconclusive and Sm TGR inh 5%.
CCOc1cc(S(=O)(=O)NCc2ccccn2)ccc1Cl was read as SARS PLpro yeast -10%, Pf growth 96h 8.3µM*, Pf growth 48h -10% and Sm TGR inh -2%.
For CCOc1cc(C2C(C(=O)N3CCCCC3)=C(C)NC3=C2C(=O)CCC3)cc(Br)c1O (stereo unspecified) the results were SARS PLpro yeast 11%, Pf growth 96h 17%, Pf growth 48h -23% and Sm TGR inh 25µM*.
For Cc1ccc(NC(=O)CSc2nnc(COc3ccc(C#N)cc3)n2-c2ccccc2)cc1C the results were SARS PLpro yeast 4%, Pf growth 96h 10µM*, Pf growth 48h inconclusive and Sm TGR inh -11%.
Screening COc1ccc(S(=O)(=O)Nc2ccc(S(=O)(=O)NCC3CCCO3)cc2)cc1 (stereo unspecified) returned SARS PLpro yeast -2%, Pf growth 96h 78%, Pf growth 48h 11% and Sm TGR inh -6%.
Screening Cc1ccc(C(O)C(=O)c2ccco2)cc1 (stereo unspecified) returned SARS PLpro yeast 4%, Pf growth 96h 96%, Pf growth 48h 7% and Sm TGR inh -23%.
COC(=O)CCC(=O)OC1(C)C(=O)C2=CN(CC3CC3)C(c3ccc(OC)cc3)=CC2=C(Br)C1=O (stereo unspecified) was read as SARS PLpro yeast 3%, Pf growth 96h inconclusive, Pf growth 48h 13µM* and Sm TGR inh -33%.
